This note sets out measurements from the supplement of paper PMC7765376.

Counter-ions that a name gives are not always drawn. Whole data set: some 1,500 compounds, median “Excess HSA synergy score (sum over dose matrix of excess over highest single agent)” near 43, cut for the lowest 2% near -900. This excerpt belongs to a sample that is enriched for the lowest values.

The test system of this assay is PEO-1. As to the kind of experiment: Excess HSA synergy score (sum over dose matrix of excess over highest single agent) (score (summed % response)); higher = less synergy / more antagonism (negative = synergy). The settings on record: 72 h, read-out: viability/apoptosis luminescence (CellTiter-Glo or Caspase3-Glo / not stated per table). (In general: In ATP-based viability assays light output follows the ATP content of the culture.)

Where [1] appears, read: matrix design: 6x6, 5-fold dilutions (primary screen).
Setting [2] is: matrix design: 10x10, 9-step dilutions (confirmatory).

As to `C/C=C(/C)C(=O)O[C@H]1C(C)=C2[C@H]([C@@H]1OC(=O)CCCCCCC)[C@@](C)(OC(C)=O)C[C@H](OC(=O)CCC)[C@@]1(O)[C@H]2OC(=O)[C@@]1(C)O` [Thapsigargin] + CC[C@H](NC(=O)[C@H](C)NC)C(=O)N1C[C@@H](O)C[C@H]1Cc1c(-c2[nH]c3cc(F)ccc3c2C[C@@H]2C[C@H](O)CN2C(=O)[C@H](CC)NC(=O)[C@H](C)NC)[nH]c2cc(F)ccc12 [Birinapant], the “Excess HSA synergy score” value reads like this: under setting [1], -265; under setting [2], -912.

As to `O=C(O)C(=O)CBr` [3-Bromopyruvate] + CC[C@H](NC(=O)[C@H](C)NC)C(=O)N1C[C@@H](O)C[C@H]1Cc1c(-c2[nH]c3cc(F)ccc3c2C[C@@H]2C[C@H](O)CN2C(=O)[C@H](CC)NC(=O)[C@H](C)NC)[nH]c2cc(F)ccc12 [Birinapant], under setting [1], the “Excess HSA synergy score” value is 97.1.

Consider `CCOC(=O)Nc1ccc(NCc2ccc(F)cc2)cc1N` [Retigabine] + CC[C@H](NC(=O)[C@H](C)NC)C(=O)N1C[C@@H](O)C[C@H]1Cc1c(-c2[nH]c3cc(F)ccc3c2C[C@@H]2C[C@H](O)CN2C(=O)[C@H](CC)NC(=O)[C@H](C)NC)[nH]c2cc(F)ccc12 [Birinapant], for which the “Excess HSA synergy score” value under setting [1] stood at 64.5.

As for `CC(C)CC(N(C)C)C1(c2ccc(Cl)cc2)CCC1` (stereo not drawn) [Sibutramine hydrochloride] + CC[C@H](NC(=O)[C@H](C)NC)C(=O)N1C[C@@H](O)C[C@H]1Cc1c(-c2[nH]c3cc(F)ccc3c2C[C@@H]2C[C@H](O)CN2C(=O)[C@H](CC)NC(=O)[C@H](C)NC)[nH]c2cc(F)ccc12 [Birinapant], the “Excess HSA synergy score” value under setting [1] was 96.7.

As for `CC(C)NC1CCn2c(=O)[nH]c3cccc(c32)C1O` (stereo not drawn) [Zilpaterol] + CC[C@H](NC(=O)[C@H](C)NC)C(=O)N1C[C@@H](O)C[C@H]1Cc1c(-c2[nH]c3cc(F)ccc3c2C[C@@H]2C[C@H](O)CN2C(=O)[C@H](CC)NC(=O)[C@H](C)NC)[nH]c2cc(F)ccc12 [Birinapant], the “Excess HSA synergy score” value under setting [1] stood at 413.

With `CC1=C2C[C@H]3[C@@H](CC=C4C[C@@H](O)CC[C@@]43C)[C@@H]2CC[C@]12O[C@@H]1C[C@H](C)CN[C@H]1[C@H]2C` [Cyclopamine] + CC[C@H](NC(=O)[C@H](C)NC)C(=O)N1C[C@@H](O)C[C@H]1Cc1c(-c2[nH]c3cc(F)ccc3c2C[C@@H]2C[C@H](O)CN2C(=O)[C@H](CC)NC(=O)[C@H](C)NC)[nH]c2cc(F)ccc12 [Birinapant], the “Excess HSA synergy score” value under setting [1] came out at 82.1.

Regarding `CCNC(=O)C[C@@H]1N=C(c2ccc(Cl)cc2)c2cc(OC)ccc2-n2c(C)nnc21` + CC[C@H](NC(=O)[C@H](C)NC)C(=O)N1C[C@@H](O)C[C@H]1Cc1c(-c2[nH]c3cc(F)ccc3c2C[C@@H]2C[C@H](O)CN2C(=O)[C@H](CC)NC(=O)[C@H](C)NC)[nH]c2cc(F)ccc12 [Birinapant], the “Excess HSA synergy score” value under setting [1] was -120.

Regarding `CC(C)[C@]12O[C@H]1[C@@H]1O[C@]13[C@]1(O[C@H]1C[C@H]1C4=C(CC[C@@]13C)C(=O)OC4)[C@@H]2O` [Triptolide] + CC[C@H](NC(=O)[C@H](C)NC)C(=O)N1C[C@@H](O)C[C@H]1Cc1c(-c2[nH]c3cc(F)ccc3c2C[C@@H]2C[C@H](O)CN2C(=O)[C@H](CC)NC(=O)[C@H](C)NC)[nH]c2cc(F)ccc12 [Birinapant], the “Excess HSA synergy score” value is, setting by setting: under setting [1], -151; under setting [2], -1170.

For `CC1(N2CCC(n3c([C@@H]4CCCNC4)nc4ccccc43)CC2)CCCCCCC1` + CC[C@H](NC(=O)[C@H](C)NC)C(=O)N1C[C@@H](O)C[C@H]1Cc1c(-c2[nH]c3cc(F)ccc3c2C[C@@H]2C[C@H](O)CN2C(=O)[C@H](CC)NC(=O)[C@H](C)NC)[nH]c2cc(F)ccc12 [Birinapant], the “Excess HSA synergy score” value under setting [1] was 152.

For `O=C(N[C@H]1CN2CCC1CC2)c1ccc(Cl)cc1` + CC[C@H](NC(=O)[C@H](C)NC)C(=O)N1C[C@@H](O)C[C@H]1Cc1c(-c2[nH]c3cc(F)ccc3c2C[C@@H]2C[C@H](O)CN2C(=O)[C@H](CC)NC(=O)[C@H](C)NC)[nH]c2cc(F)ccc12 [Birinapant], the “Excess HSA synergy score” value under setting [1] amounted to 162.

On to `C[C@]12O[C@H](C[C@]1(O)CO)n1c3ccccc3c3c4c(c5c6ccccc6n2c5c31)CNC4=O` [Lestaurtinib] + CC[C@H](NC(=O)[C@H](C)NC)C(=O)N1C[C@@H](O)C[C@H]1Cc1c(-c2[nH]c3cc(F)ccc3c2C[C@@H]2C[C@H](O)CN2C(=O)[C@H](CC)NC(=O)[C@H](C)NC)[nH]c2cc(F)ccc12 [Birinapant], for which the “Excess HSA synergy score” value under setting [1] was -142.

Consider `CC[C@@H]1[C@@H](C)O[C@@](O)([C@@H](C)[C@H](O)[C@H](C)[C@H]2OC(=O)/C=C/C=C/[C@H](C)[C@@H]([C@@H](C)[C@@H](O)[C@H](C)[C@@]3(O)C[C@@H](O[C@H]4C[C@H](O)[C@H](O)[C@H](C)O4)[C@H](CC)[C@@H](C)O3)OC(=O)/C=C/C=C/[C@@H]2C)C[C@H]1O[C@H]1C[C@H](O)[C@H](O)[C@H](C)O1` [Azalomycin-B] + CC[C@H](NC(=O)[C@H](C)NC)C(=O)N1C[C@@H](O)C[C@H]1Cc1c(-c2[nH]c3cc(F)ccc3c2C[C@@H]2C[C@H](O)CN2C(=O)[C@H](CC)NC(=O)[C@H](C)NC)[nH]c2cc(F)ccc12 [Birinapant], for which the “Excess HSA synergy score” value under setting [1] is -24.5.

Turning to `CO/C1=C\C(C)=C\[C@@H](C)[C@@H](O)[C@@H](C)C/C(C)=C/C=C/[C@H](OC)[C@@H]([C@@H](C)[C@@H](O)[C@H](C)[C@@]2(O)C[C@@H](O)[C@H](C)[C@@H](C(C)C)O2)OC1=O` [Bafilomycin A1] + CC[C@H](NC(=O)[C@H](C)NC)C(=O)N1C[C@@H](O)C[C@H]1Cc1c(-c2[nH]c3cc(F)ccc3c2C[C@@H]2C[C@H](O)CN2C(=O)[C@H](CC)NC(=O)[C@H](C)NC)[nH]c2cc(F)ccc12 [Birinapant], the “Excess HSA synergy score” value under setting [2] is -1470.

For `CC1C=CC=CCCC=CC=CC=CC=CC(OC2OC(C)C(O)C(N)C2O)CC2OC(O)(CC(O)C(O)CCC(O)CC(O)CC(O)CC(=O)OC(C)C(C)C1O)CC(O)C2C(=O)O` (stereo not drawn) [Nystatin] + CC[C@H](NC(=O)[C@H](C)NC)C(=O)N1C[C@@H](O)C[C@H]1Cc1c(-c2[nH]c3cc(F)ccc3c2C[C@@H]2C[C@H](O)CN2C(=O)[C@H](CC)NC(=O)[C@H](C)NC)[nH]c2cc(F)ccc12 [Birinapant], the “Excess HSA synergy score” value under setting [1] was 90.8.

On to `N=c1c2c(-c3ccccc3)c(-c3ccccc3)n(Cc3ccccc3)c2ncn1[C@H]1CC[C@H](O)CC1` + CC[C@H](NC(=O)[C@H](C)NC)C(=O)N1C[C@@H](O)C[C@H]1Cc1c(-c2[nH]c3cc(F)ccc3c2C[C@@H]2C[C@H](O)CN2C(=O)[C@H](CC)NC(=O)[C@H](C)NC)[nH]c2cc(F)ccc12 [Birinapant], for which, under setting [1], the “Excess HSA synergy score” value is -361.

`C[C@@]12OC(=O)[C@]1([C@@H](O)[C@@H]1C=CCCC1)NC(=O)[C@@H]2CCCl` [Marizomib] + CC[C@H](NC(=O)[C@H](C)NC)C(=O)N1C[C@@H](O)C[C@H]1Cc1c(-c2[nH]c3cc(F)ccc3c2C[C@@H]2C[C@H](O)CN2C(=O)[C@H](CC)NC(=O)[C@H](C)NC)[nH]c2cc(F)ccc12 [Birinapant]: the “Excess HSA synergy score” value under setting [1] is -95.7.

On to `CO[C@H]1CC[C@@H](O[C@H]2C[C@H]([C@]3(C)CC[C@]4(C[C@H](O)[C@@H](C)[C@@H]([C@@H](C)/C=C(\C)C(=O)[C@H](C)C[C@H](C)C(=O)O)O4)O3)O[C@]3(O[C@@H]([C@H]4O[C@@](O)(CO)[C@H](C)C[C@@H]4C)C[C@@H]3C)[C@@H]2C)O[C@@H]1C` [Nanchangmycin] + CC[C@H](NC(=O)[C@H](C)NC)C(=O)N1C[C@@H](O)C[C@H]1Cc1c(-c2[nH]c3cc(F)ccc3c2C[C@@H]2C[C@H](O)CN2C(=O)[C@H](CC)NC(=O)[C@H](C)NC)[nH]c2cc(F)ccc12 [Birinapant], for which the “Excess HSA synergy score” value by setting is: under setting [1], -308; under setting [2], -1080.

On to `CC[C@@]1([C@@H]2O[C@@H]([C@H]3O[C@@](O)(CO)[C@H](C)C[C@@H]3C)C[C@@H]2C)CC[C@H]([C@]2(C)CC[C@]3(C[C@H](O)[C@@H](C)[C@@H]([C@@H](C)[C@@H](OC)[C@H](C)C(=O)O)O3)O2)O1` [Monensin sodium salt] + CC[C@H](NC(=O)[C@H](C)NC)C(=O)N1C[C@@H](O)C[C@H]1Cc1c(-c2[nH]c3cc(F)ccc3c2C[C@@H]2C[C@H](O)CN2C(=O)[C@H](CC)NC(=O)[C@H](C)NC)[nH]c2cc(F)ccc12 [Birinapant], for which the “Excess HSA synergy score” value under setting [1] is -104.

Consider `Cc1n[nH]c2ccc(-c3cncc(OC[C@@H](N)Cc4c[nH]c5ccccc45)c3)cc12` + CC[C@H](NC(=O)[C@H](C)NC)C(=O)N1C[C@@H](O)C[C@H]1Cc1c(-c2[nH]c3cc(F)ccc3c2C[C@@H]2C[C@H](O)CN2C(=O)[C@H](CC)NC(=O)[C@H](C)NC)[nH]c2cc(F)ccc12 [Birinapant], for which the “Excess HSA synergy score” value under setting [1] was -218.

In the case of `CC(C)c1cccc(C(C)C)c1O` [Propofol] + CC[C@H](NC(=O)[C@H](C)NC)C(=O)N1C[C@@H](O)C[C@H]1Cc1c(-c2[nH]c3cc(F)ccc3c2C[C@@H]2C[C@H](O)CN2C(=O)[C@H](CC)NC(=O)[C@H](C)NC)[nH]c2cc(F)ccc12 [Birinapant], the “Excess HSA synergy score” value under setting [1] was found to be 6.44.
